Assay outcomes from PubChem BioAssay.
An excerpt weighted towards active compounds, which were near 2.3% of everything screened.
Bcl-xL primary: Bcl-xL (human) inhibition | actives 0.7% (n = 320,000) | Q07817 | inhibition, % at 10.9 µM | GST-Bcl-xL / FITC-Bim BH3 peptide fluorescence polarization;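 active means inhibition above the mean of all tested compounds plus 3 SD, cutoff set per campaign, cut at about 30% in these data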;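 further: 0% = DMSO wells and 100% = unlabeled Bim-BH3 peptide competitor; inhibitors lower millipolarization by displacing the labeled peptide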
Mcl-1 Bim block: inhibitors of Bim-Mcl-1 interaction, human; Q07820; Bead-based flow cytometry, Bim peptide-Mcl-1 binding; inhibition, % at 10 µM; actives 0.1% (n = 190,000); AID 1009; in the data active means inhibition above about 40%;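 further: 0% = no compound tracer wells and 100% = peptide blocker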
MCL1 BIM primary: disrupts human MCL1 binding to BIM-BH3 peptide. Q07820. GST-MCL1 / FITC-Bim-BH3 fluorescence polarization. AID 2057. actives 0.68% (n = 320,000). inhibition, % at 10.9 µM;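 active means inhibition above the mean inhibition of all tested compounds plus 3 SD, set per campaign, cut at about 40% in these data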;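 further: 0% = DMSO wells and 100% = unlabeled Bim-BH3 peptide control; higher means more loss of mP so more displacement of Bim peptide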
Mcl1-Bid inh: Mcl-1/Bid interaction inhibition. actives 0.97% (n = 220,000). TR-FRET Mcl-1/Bid-Dy647 peptide binding, 1536-well. inhibition, % at 21.7 µM. AID 1021. Q07820;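 active means compounds that cut the binding signal by more than half at the single screening dose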;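 further: His-tagged Mcl-1 with europium anti-His antibody binding Bid BH3 peptide; 0% = Mcl-1 plus peptide wells and 100% = peptide-only wells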
Mcl1 Noxa PPI: disrupts binding of human Mcl-1 to Noxa peptide | TR-FRET Mcl-1/Noxa peptide binding, 2 h | Q07820 | AID 1022 | inhibition, % at 21.7 µM | actives 1.5% (n = 220,000);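 active means compounds that cut the protein-peptide binding signal by more than 50% relative to plate controls in a single-dose test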;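 further: His-tagged Mcl-1 with rhodamine Noxa BH3 peptide and terbium anti-His antibody; 0% = Mcl-1 plus Noxa peptide wells and 100% = peptide-only wells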
GLD-1 TGE inh: GLD-1-TGE RNA interaction inhibition (C. elegans) | Q17339 | actives 0.44% (n = 320,000) | inhibition, % at 5.96 µM | purified GLD-1 + fluorescein TGE RNA, fluorescence polarization;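 active means percent inhibition above a per-plate cutoff, the plate mean of test compounds plus 3 SD, cut at about 30% in these data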;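 further: 0% = DMSO wells with GLD-1 and probe and 100% = wells lacking GLD-1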
Target sequence (Q17339 whole entry, looked up): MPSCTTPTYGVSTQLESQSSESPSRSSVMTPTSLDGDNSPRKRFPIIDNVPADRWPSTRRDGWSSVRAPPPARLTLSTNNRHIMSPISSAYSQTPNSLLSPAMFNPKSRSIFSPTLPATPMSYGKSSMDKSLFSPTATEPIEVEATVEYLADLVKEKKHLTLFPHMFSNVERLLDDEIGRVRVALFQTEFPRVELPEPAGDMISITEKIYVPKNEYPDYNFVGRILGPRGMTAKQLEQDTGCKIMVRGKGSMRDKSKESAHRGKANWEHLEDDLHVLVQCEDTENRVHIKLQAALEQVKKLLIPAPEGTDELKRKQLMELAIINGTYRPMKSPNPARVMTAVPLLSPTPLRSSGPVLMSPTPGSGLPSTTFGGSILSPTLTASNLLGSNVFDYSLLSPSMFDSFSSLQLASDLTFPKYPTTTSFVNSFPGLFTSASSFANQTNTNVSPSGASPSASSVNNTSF
* hit, by the source's call; · = no result given.

SMILES	Bcl-xL primary	Mcl-1 Bim block	MCL1 BIM primary	Mcl1-Bid inh	Mcl1 Noxa PPI	GLD-1 TGE inh
O=C(Nc1ccc(N2CCCC2)cc1)c1ccc(Br)o1	7	3	6	-10	94*	-3
CSCCC(NC(=O)COc1ccccc1)C(=O)O (centres undefined)	0	2	5	-26	-5	1
COc1cc(NCCC(=O)c2cccs2)c(OC)cc1Cl	3	-1	2	-28	86*	-1
O=C(O)c1ccc(NC2=C(Cl)C(=O)c3ccccc3C2=O)cc1	16	·	12	5	53*	5
CC[C@]12c3[nH]c4ccccc4c3CCN1C(=O)C(CC(=O)NCc1cccc(C(F)(F)F)c1)C[C@@H]2C(=O)N1CCN(C(=O)C2CC2)CC1 (some centres undefined)	·	·	·	·	·	3
O=C(c1cc(-c2ccccn2)nc2ccc(Cl)cc12)N1CCN(CCc2ccccc2)CC1	11	-1	13	-12	10	4
O=C(NC1CC1)c1cc(-c2ccco2)nc2ccccc12	·	·	·	39	105*	·
COc1ccc(N2CCC(CNC(=S)Nc3cccc(C)c3)C2)cc1 (centres undefined)	3	3	-1	-73	73*	-3
CCCNS(=O)(=O)c1cc2c3c(c1)CCN3C(=O)CC2	0	·	-9	·	·	-1
Cc1cccc(N(CC(=O)Nc2c(C)n(C)n(-c3ccccc3)c2=O)S(C)(=O)=O)c1	7	-2	2	99*	4	2
S=c1nc(-c2cc(Cl)ccc2Cl)[nH][nH]1	10	0	34	58*	50	-8
CC1OC(OCC2OC(Oc3c(-c4ccc(O)cc4)oc4cc(O)cc(O)c4c3=O)C(O)C(O)C2O)C(O)C(O)C1O (centres undefined)	6	0	14	-7	54*	7
Cc1ccc(C(=O)n2nnc3ccccc32)cc1	9	·	3	·	·	1
Oc1ccccc1-c1cc(-c2ccco2)[nH]n1	-1	-4	-2	-24	48	-4
COc1ccc(NC(=O)CSc2sc3c(O)cc(=O)[nH]c3c2C#N)c(OC)c1	14	·	20	·	·	2
CCOc1ccc(OCCN(C)Cc2ccccc2)cc1	6	-5	10	59*	10	4
Cn1c(CNC(=O)OC(C)(C)C)nnc1SCC(=O)N1CCOCC1	2	·	0	-32	-2	0
N#Cc1ccc(OC(=O)Cc2ccsc2)cc1	-1	·	-11	·	·	4
Cc1ccc(C2C(C(=O)c3cc4ccccc4o3)=C(O)C(=O)N2CCN2CCOCC2)o1 (centres undefined)	15	-2	9	51*	21	8
Cc1cc(C)c(NC(=O)COC(=O)c2cccc3c2C(=O)c2ccccc2C3=O)c(C)c1	4	4	9	-3	4	11
Cc1ccc(C2OC34CCCCCC3C(C#N)(C(=N)O4)C2(C#N)C#N)cc1 (centres undefined)	23	-2	30	-10	26	16
C=CCN1C(=O)[C@]2(c3ccccc31)C1CCCC=C1C(C#N)=C(N)C2(C#N)C#N (some centres undefined)	-5	-1	-6	-16	10	-1
CCOc1cc(/C=N\Nc2nc(-c3ccc(C)cc3)c(NC(C)=O)s2)ccc1O	3	·	9	-6	67*	-7
Cc1nc(NC(=O)c2ccc(Cl)cc2)sc1-c1csc(Nc2cccc(F)c2)n1	-4	0	-18	9	51*	-3
O=C(Cc1ccccc1F)NCC1(N2CCOCC2)CCCCC1	4	·	4	-11	60*	-8
SMILES	Bcl-xL primary	Mcl-1 Bim block	MCL1 BIM primary	Mcl1-Bid inh	Mcl1 Noxa PPI	GLD-1 TGE inh
CN(CCOc1ccc(Cl)c(Cl)c1)Cc1ccccc1	6	·	7	·	·	6
Cn1cc(C(=O)N/N=C/c2ccc([N+](=O)[O-])cc2)c2ccccc21	-7	·	0	38	75*	-2
Cc1cc(C)nc(N/N=C/C2=C(N3CCOCC3)C(=C\c3ccc(Cl)cc3)/CC2)n1	-2	-5	-5	-117	36	8
COc1ccc(S(=O)(=O)N2CCCCC2)cc1NC(=O)c1ccc(Cl)nc1	-9	·	-12	·	·	5
CCn1nc([N+](=O)[O-])c2c(-c3nc4ccccc4o3)c(N)n(CCCOC)c2c1=O	4	1	34	27	52*	8
C=CCn1c(=N)n(CC(O)c2ccco2)c2ccccc21 (centres undefined)	34*	-5	31	-13	0	15
O=[N+]([O-])c1ccc(CN2CCN(c3ccccc3)CC2)o1	6	·	7	·	·	7
CCNC(=O)NC(=O)C(C)OC(=O)Cc1coc2cc3c(cc12)CCC3 (centres undefined)	-4	-1	-7	-14	2	1
OC(COCc1ccccc1)CN1CCN(Cc2ccc3c(c2)OCO3)CC1 (centres undefined)	1	-1	-5	9	55*	0
CC1(OC(=O)c2ccco2)C(=O)C=C2C=C(c3ccsc3)OC=C2C1=O (centres undefined)	14	·	31	·	·	24
CCOC(=O)C1CSc2[nH]c(=O)sc2C1c1ccccc1 (centres undefined)	16	0	6	-9	6	0
O=C1c2ccccc2S(=O)(=O)c2cc(N3CCc4ccccc4C3)ccc21	39*	·	27	·	·	20
COc1ccc(N2CCN(CC(=O)Nc3sccc3C#N)CC2)cc1	9	-2	10	-50	24	1
CC(=O)c1cc(C#N)c(SCc2ccccn2)nc1C	8	·	-1	-27	88*	4
CCc1cc2c(=O)n3c(nc2s1)-c1[nH]c2ccc(OC)cc2c1CC3	5	-1	0	10	10	2
O=C(CSc1nnc(COc2cccc3cccnc23)o1)N1CCc2ccccc21	-6	0	-7	84*	-5	9
O=C(Cn1cc(S(=O)(=O)N2CCN(c3ccccc3F)CC2)c2ccccc2c1=O)NCCCN1CCCCCC1	3	-1	4	11	14	-3
OCCN1CCN(c2nc(NCc3ccco3)c3ccccc3n2)CC1	0	-1	-4	1	51*	0
COc1cc(/C=C(\C#N)c2nc3ccccc3o2)ccc1O	-66	·	-93	-80	32	-158
Cc1nc(-n2nnc3ccccc32)c2c3c(sc2n1)CCCC3	0	1	4	0	20	2
CCn1cnc2c1c(=O)n(Cc1ccc(C(=O)OC)cc1)c(=O)n2Cc1ccccc1	4	·	-2	·	·	4
COc1ccc(C(=O)NCC(=O)OCCOc2ccc(Cl)cc2)cc1OC	·	·	·	·	·	0
O=C(COC(=O)c1cccnc1Cl)Nc1nc(-c2ccccc2)cs1	3	0	0	11	-3	3
Cc1ccc(NC(=O)/C(=C\c2cccnc2)NC(=O)c2ccco2)cc1	89*	0	29	0	9	29
O=C(NC(=S)NCCC1=CCCCC1)c1ccccc1Br	16	-5	34	-53	68*	3
COc1ccc(CCNC(=O)COc2ncnc3cc([N+](=O)[O-])ccc23)cc1	10	1	4	1	32	2
